# MPTP block – inhibitors of mitochondrial permeability transition pore; inhibition, % at 10 µM; isolated mouse mitochondria, Ca2+ swelling absorbance, 30 min; 360,000 tested, 1.4% active;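 active = inhibition of 50% or more, scaled per plate between neutral and stimulator controls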
# TIM10 inh – TIM10 yeast growth inhibition; 330,000 tested, 1.4% active; AID 463195; S. cerevisiae TIM10 strain growth, BacTiter-Glo luminescence, 24 h; inhibition, % at 10 µM;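 active = inhibition of 40% or more at the single tested concentration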;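 also: wild-type TIM10 isogenic control strain grown at permissive 25 °C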
# Mdm2 MdmX PPI – human Mdm2/MdmX binding inhibition; O15151+Q00987; SaOS-2 split-luciferase Mdm2/MdmX complementation, luminescence; inhibition, % at 8 µM; 330,000 tested, 3% active; AID 485346;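 active = inhibition of at least 50% at 8 µM in the primary screen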
# Target sequence (O15151 whole entry, looked up): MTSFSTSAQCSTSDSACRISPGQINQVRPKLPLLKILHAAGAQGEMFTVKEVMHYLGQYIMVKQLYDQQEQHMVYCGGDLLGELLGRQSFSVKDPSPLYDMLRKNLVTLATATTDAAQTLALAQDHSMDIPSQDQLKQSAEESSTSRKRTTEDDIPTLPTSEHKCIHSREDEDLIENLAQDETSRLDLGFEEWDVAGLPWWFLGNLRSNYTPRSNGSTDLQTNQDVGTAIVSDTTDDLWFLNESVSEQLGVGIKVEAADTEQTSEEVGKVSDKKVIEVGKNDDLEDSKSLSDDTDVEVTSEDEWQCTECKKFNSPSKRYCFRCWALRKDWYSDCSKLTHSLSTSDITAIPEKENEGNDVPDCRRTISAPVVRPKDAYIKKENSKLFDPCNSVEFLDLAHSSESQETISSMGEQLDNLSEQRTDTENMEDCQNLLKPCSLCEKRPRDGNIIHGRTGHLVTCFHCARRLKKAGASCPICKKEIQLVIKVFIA
# Target sequence (Q00987 whole entry, looked up): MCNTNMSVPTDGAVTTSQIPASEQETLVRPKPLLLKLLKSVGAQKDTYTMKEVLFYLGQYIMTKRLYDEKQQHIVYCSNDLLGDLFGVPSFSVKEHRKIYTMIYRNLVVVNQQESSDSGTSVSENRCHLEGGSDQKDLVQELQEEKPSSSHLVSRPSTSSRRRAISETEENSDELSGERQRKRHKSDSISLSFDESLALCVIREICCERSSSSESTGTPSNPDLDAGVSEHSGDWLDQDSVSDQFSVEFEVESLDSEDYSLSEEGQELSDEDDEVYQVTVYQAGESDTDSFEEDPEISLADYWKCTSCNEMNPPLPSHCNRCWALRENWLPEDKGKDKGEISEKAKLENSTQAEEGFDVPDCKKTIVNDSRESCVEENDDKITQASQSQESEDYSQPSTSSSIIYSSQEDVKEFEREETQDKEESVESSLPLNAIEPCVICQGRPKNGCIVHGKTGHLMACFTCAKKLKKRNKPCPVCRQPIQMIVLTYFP
# tim10-1 inh – inhibits growth of tim10-1 mutant yeast; S. cerevisiae tim10-1 ts strain growth, BacTiter-Glo, 24 h; inhibition, % at 20 µM; 330,000 tested, 2.2% active;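 active = inhibition of at least 40%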;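 also: mutant grown at 25 °C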
# tim23-1 inh – tim23-1 yeast growth inhibition | S. cerevisiae tim23-1 growth, BacTiter-Glo luminescence, 24 h | inhibition, % at 20 µM | 330,000 tested, 1.3% active;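 active = growth inhibition of the mutant yeast at or above 50%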;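 also: temperature-sensitive mutant grown at 25 °C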
# Mdm2-MdmX conf – human Mdm2/MdmX binding inhibition, confirmed; AID 489028; shares compounds with Mdm2 MdmX PPI; 10,000 tested, 55% active; luminescent assay; inhibition, % at 8 µM; in the data active = inhibition above about 40%
# FLuc counter – counter-screen for Mdm2/MdmX inhibitors: full-length luciferase; 6,200 tested, 77% active; shares compounds with Mdm2 MdmX PPI; inhibition, % at 8 µM; SaOS-2 full-length luciferase counterscreen, luminescence;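 active = mean inhibition at 8 µM reaching about 37%, which flags the compound as non-specific, limit read from the data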;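 also: p53-null SaOS-2 cells with luciferase driven by a doxycycline-inducible promoter; compound on cells about two nights before reading with doxycycline added after day one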
# A number is an active result; – = inactive; · = no result given. The list is not random: actives were taken first. Their share in the collection is about 6.3%.
SMILES,MPTP block,TIM10 inh,Mdm2 MdmX PPI,tim10-1 inh,tim23-1 inh,Mdm2-MdmX conf,FLuc counter
CCOC(=O)c1ccc(NC(=O)Nc2cc(C)cc(C)n2)cc1,·,–,50,–,–,–,·
CCCCN(CC)S(=O)(=O)c1ccc(C(=O)N(CCCN(C)C)c2nc3cc(C)cc(C)c3s2)cc1,–,–,71.3,–,–,–,·
Cc1cccc(N=C2N=C(N)c3ccccc32)c1,–,–,–,–,–,·,·
O=C1Nc2ccccc2CN2C(=O)c3cc(Cl)ccc3NC(=O)C12 (centres undefined),–,·,·,·,·,·,·
Cc1ccc(N2C(=O)N3[C@H](c4ccc(F)cc4)[C@@H]4C(=O)N(C5CCCCC5)C(=O)[C@@H]4[C@]3(Cc3ccccc3)C2=O)cc1,–,–,61,–,–,70,57
O=C(Nc1ccc2oc(-c3ccc4ccccc4c3)nc2c1)c1ccc2c(c1)OCCO2,–,–,80,–,–,–,·
CCc1sc2nc(SCC(=O)Nc3cc(C)on3)n(-c3cccc(OC)c3)c(=O)c2c1C,–,–,92,–,–,66,77
COc1cccc(C2C3=C(N=c4s/c(=C\c5ccccc5O)c(=O)n42)c2ccccc2CC3)c1OC (centres undefined),·,–,95.4,–,–,50.0,52.9
CC(C)(C(=O)N1CCC1(C)C(=O)NS(=O)(=O)c1ccccc1Cl)c1ccccc1 (centres undefined),–,·,·,·,·,·,·
COc1cccc(NC(=O)CSc2nc3ccccc3nc2N2CCCC2)c1,–,–,64,–,–,–,·
Cn1cccc1CNC(=S)Nc1cc(F)cc(F)c1,–,–,–,–,–,·,·
Clc1ccc(Cn2cc(/C=N/n3cnnc3)c3ccccc32)c(Cl)c1,–,–,57,–,–,–,·
O=C(NC1CCN(Cc2ccccc2)CC1)c1ccc(CS(=O)c2ccccc2Cl)o1 (centres undefined),–,·,·,·,·,·,·
CC(=O)OC[C@]12CC[C@H]3[C@@](C)(CC[C@H]4C(C)(C)CCC[C@]34C)[C@@H]1C[C@@H](C1=CC(=O)O[C@@H]1OC(C)=O)O2,·,–,100,–,–,99,–
COC(=O)[C@]1(Sc2ccc(C)cc2)CC(=O)N[C@@H]1c1ccccc1,–,·,·,·,·,·,·
COc1ccc(C)cc1N=Nc1ccc(O)c2ncccc12,–,·,·,·,·,·,·
C[C@H]1CN([C@@H](C)CO)S(=O)(=O)c2ccc(/C=C/c3ccccc3)cc2O[C@H]1CN(C)C(=O)NC1CCCCC1,–,·,·,·,·,·,·
O=C(C(O)c1ccccc1)N1CCN(S(=O)(=O)c2ccc(C(F)(F)F)cc2)CC1 (centres undefined),–,·,·,·,·,·,·
O=C(COC(=O)/C=C/c1cccc(F)c1)NC1CCCCC1,–,·,·,·,·,·,·
CCc1c(C)sc(NC(=O)CSc2nc3c(c(C(F)(F)F)n2)CCc2ccccc2-3)c1C#N,–,–,75,–,–,–,·
O=C(NCc1ccco1)c1nc2c(nnn2Cc2ccccc2Cl)c(=O)[nH]1,–,–,88,–,–,93,–
CCOC(=O)C1=C[C@@H](C(C)(C)C)N(S(=O)(=O)c2ccc(C)cc2)[C@H]1c1ccc(C)cc1,–,·,·,·,·,·,·
CCC(=O)Nc1ccc2c(c1)nc1n2CCSC1,–,–,–,–,–,·,·
COc1ccc(-n2c(-c3ccc(Br)cc3)c[n+]3c2CCc2ccccc2-3)cc1,–,–,51,–,–,54,61
COC(=O)[C@@]12C[C@@H](CC(=O)NCC3CCCCC3)C(=O)N(Cc3ccco3)C1=CCC(C)(C)C2,–,·,·,·,·,·,·
SMILES,MPTP block,TIM10 inh,Mdm2 MdmX PPI,tim10-1 inh,tim23-1 inh,Mdm2-MdmX conf,FLuc counter
COc1ccc(-c2cc(-c3ccc(O)cc3)nc(N)c2C#N)cc1,–,–,62,–,–,–,·
CSc1nc(Oc2ccc(F)cc2F)cc(C(F)(F)F)n1,–,–,–,–,–,·,·
C=CCC[C@H](Cc1ccc(F)cc1)C(=O)OC[C@@H](NC(=O)[C@@H](CC=C)CC(=O)N(CCO)Cc1ccccc1)C(C)(C)C,–,–,50,–,–,–,·
COc1ccc(C[C@H](N)C(=O)N[C@H]2[C@@H](O)[C@H](n3cnc4c(N(C)C)ncnc43)O[C@@H]2CO)cc1,–,–,96,–,–,99,54
N#CC1=C2SCC(O)(c3ccccc3)N2C(=O)CC1c1ccccc1F (centres undefined),–,–,87,–,–,83,40
Cc1nc(NC(=O)CSc2nc3cccnc3n2Cc2ccccc2)sc1C,–,–,78,–,–,–,·
Cc1ccc(C(O)c2ncc(-c3cccc(C(F)(F)F)c3)[nH]2)cc1F (centres undefined),–,·,·,·,·,·,·
CCOC(=O)C1=CCC(c2cc3ccc(OC)cc3n2C(=O)OC(C)(C)C)NC1 (centres undefined),–,·,·,·,·,·,·
CCOC(=O)c1cccc(NC(=O)c2ccc(NC(=O)c3ccco3)cc2)c1,–,–,73,–,–,–,·
CC(C)COC(=O)N1CCCCC1c1cc(C(=O)NC(C)C)no1 (centres undefined),–,·,·,·,·,·,·
CC[C@]12c3[nH]c4ccc(Cl)cc4c3CCN1C(=O)[C@@H](CC(=O)NCC13CC4CC(CC(C4)C1)C3)C[C@@H]2C(=O)N1CCN(C(=O)C2CC2)CC1,–,–,62.3,–,–,52.3,52.6
Cc1noc2ncc(C(=O)c3cc(F)ccc3O)cc12,–,–,–,–,–,·,·
CC[C@H](C)[C@@H](CO)NC(=O)[C@H]1O[C@@H](n2ccc(=O)[nH]c2=O)[C@H](O)[C@@H]1O,–,·,·,·,·,·,·
COc1ccc(CN2C(=O)C(CC(=O)NCC3CCCCC3)CC(C(=O)N(C)C)=C2C)cc1 (centres undefined),–,·,·,·,·,·,·
CC1CCCCN1S(=O)(=O)c1ccc(S(=O)(=O)N2CCN(c3ccccc3)CC2)cc1 (centres undefined),–,–,57,–,–,–,·
O=C(Nc1ccc(F)cc1)c1ccc2c(=O)n3c(nc2c1)CCCCC3,–,–,–,–,–,·,·
OC(CN1CCCCC1)Cn1c2ccc(Cl)cc2c2cc(Cl)ccc21 (centres undefined),–,–,75,–,–,–,·
O=C(O)CN1C(=O)S/C(=C\c2cccnc2)C1=O,–,–,–,–,–,·,·
Cc1ccc(N(CCC#N)C(=O)CCl)cc1C,–,–,100,–,–,100,57
Cc1cc(Br)c2nc(-c3ccccc3)c(Cc3cccc(Cl)c3)n2c1,–,·,·,·,·,·,·
O=C(NCc1ccc(F)cc1)c1cc(C2CCCCN2S(=O)(=O)Cc2ccccc2)on1 (centres undefined),–,·,·,·,·,·,·
Cc1ccc(S(=O)(=O)CCc2nc3ccccc3n2CCC#N)cc1,–,–,62,–,–,–,–
CCOC(=O)c1c(NC(=O)COc2ccccc2OCC)sc2c1CC(C)(C)NC2(C)C,–,–,97,–,–,–,90
CC1(C(=O)NCc2cccs2)Cc2c(-c3ccc(C(N)=O)cc3)ccnc2O1 (centres undefined),–,·,·,·,·,·,·
CCNC(=O)C1(C)CCN(C(=O)c2c(-c3ccccc3)noc2C)C1 (centres undefined),–,·,·,·,·,·,·
SMILES,MPTP block,TIM10 inh,Mdm2 MdmX PPI,tim10-1 inh,tim23-1 inh,Mdm2-MdmX conf,FLuc counter
Cn1c(=S)n(/N=C/c2ccc3c(c2)OCO3)c2ccccc21,–,–,–,–,–,·,·
CC1(C)Cc2ccccc2C2=NNC(=O)C2=N1,–,–,86,–,–,65,–
O=C(c1cnn2c(C(F)(F)F)cc(-c3cccs3)nc12)N1CCN(C(c2ccccc2)c2ccccc2)CC1,–,–,62,–,–,59,68
Cc1ccc(C)c(N2CCN(C(=O)Cn3cccc3)CC2)c1,–,–,–,–,–,·,·
CCCCCC(=O)N1C[C@@H](n2cc(C3CC3)nn2)[C@H](O)C[C@@H]1c1ccccc1,–,·,·,·,·,·,·
Cn1c(-c2cc(Br)ccc2O)n[nH]c1=S,–,–,–,–,–,·,·

# Source: PubChem
